Reference: the antibiotic and cytotoxicity screens of Wong et al. (2023)
In all, about 39,000 compounds went through this assay and about 1,500 (3.8%) were called active. Shown is part of a subset that was picked to be rich in actives.

Each molecule was assayed on HSkMC (human skeletal muscle cells) (assay: cytotoxicity call (relative viability < 0.9)). Conditions: 10 µM.

SMILES | cytotoxicity call
COCC(=O)Nc1ccc2c(c1)OC[C@@H](C)N(C(=O)Cc1ccccn1)C[C@@H](C)[C@H](OC)CN(C)C2=O | inactive
C[C@@H]1CN([C@H](C)CO)C(=O)Cc2cc(NC(=O)Nc3ccc(C(F)(F)F)cc3)ccc2O[C@H]1CN(C)CC1CCCCC1 | active
COc1ccc(S(=O)(=O)Nc2ccc3c(c2)C(=O)N([C@@H](C)CO)C[C@@H](C)[C@H](CN(C)C(=O)Nc2ccc(F)cc2)OCCCC[C@@H](C)O3)cc1 | inactive
C[C@H](CO)N1C[C@H](C)[C@@H](CN(C)CC2CCCCC2)Oc2ccc(NC(=O)Nc3ccc(C(F)(F)F)cc3)cc2C1=O | inactive
C[C@H]1CN([C@@H](C)CO)C(=O)Cc2cc(NC(=O)CCN3CCOCC3)ccc2O[C@@H]1CN(C)Cc1ccc(C(=O)Nc2ccccc2N)cc1 | inactive
COc1ccc(S(=O)(=O)Nc2ccc3c(c2)C(=O)N([C@H](C)CO)C[C@H](C)[C@H](CN(C)S(C)(=O)=O)OCCCC[C@H](C)O3)cc1 | inactive
COc1ccc2c3c([nH]c2c1)[C@H](CO)N(C[C@]13CCN(CC1)C(=O)c1cnccn1)C(=O)c1cnccn1 | inactive
C=CCC[C@@H](Cc1ccc(F)cc1)C(=O)OC[C@@H](Cc1c[nH]c2ccccc12)NC(=O)[C@@H](CC=C)CC(=O)N[C@@H](CO)Cc1ccccc1 | inactive
O=C(O)Cc1cccc(OCCCN(Cc2cccc(C(F)(F)F)c2Cl)CC(c2ccccc2)c2ccccc2)c1 | inactive
O=C(O)Cc1nnc(-c2ccncc2)[nH]1 | inactive
CC(C)NC(=O)Nc1ccc2c(c1)C(=O)N([C@@H](C)CO)C[C@@H](C)[C@H](CN(C)Cc1ccc(Cl)c(Cl)c1)OCCCC[C@@H](C)O2 | inactive
COc1ccc(S(=O)(=O)N(C)C[C@@H]2Oc3ccc(NS(=O)(=O)c4cccs4)cc3C(=O)N([C@@H](C)CO)C[C@@H]2C)cc1 | inactive
O=C(C[C@H]1C[C@H]2c3cc(NC(=O)NC4CCCC4)ccc3O[C@H]2[C@H](CO)O1)NCCN1CCCCC1 | inactive
COc1ccccc1C#Cc1ccc2c(c1)O[C@@H](CN(C)Cc1ccncc1)[C@@H](C)CN([C@@H](C)CO)S2(=O)=O | inactive
CCS(=O)(=O)N(C)C[C@@H]1OCc2ccccc2-c2c(n(C)c3ccccc23)C(=O)N([C@@H](C)CO)C[C@@H]1C | inactive
C[C@@H]1CN([C@H](C)CO)C(=O)c2cc(NC(=O)Nc3ccc(C(F)(F)F)cc3)ccc2O[C@H]1CN(C)S(=O)(=O)c1ccc(F)cc1 | active
C[C@H](CO)N1C[C@H](C)[C@@H](CN(C)C(=O)Nc2ccc3c(c2)OCO3)OCCCC[C@H](C)Oc2ccc(NC(=O)C3CCCCC3)cc2C1=O | inactive
Cc1noc(C)c1NC(=O)Nc1ccc2c(c1)CC(=O)N([C@H](C)CO)C[C@@H](C)[C@H](CN(C)S(=O)(=O)c1cccs1)O2 | inactive
C[C@@H]1CN([C@@H](C)CO)C(=O)c2cccc(NC(=O)Nc3ccc4c(c3)OCO4)c2O[C@H]1CN(C)S(C)(=O)=O | inactive
CC(C)(C)OC(=O)C[C@@H]1CC=CC[C@@H](CC(=O)N[C@@H](CO)Cc2ccccc2)C(=O)N[C@@H](C(C)(C)C)COC1=O | inactive

SMILES | cytotoxicity call
C[C@@H]1CCCCO[C@@H](CN(C)C(=O)Nc2cccc3ccccc23)[C@H](C)CN([C@@H](C)CO)C(=O)c2cc(NC(=O)c3ccncc3)ccc2O1 | inactive
C/C=C/COc1nc2c(c(=O)n(C)c(=O)n2C)n1C | inactive
CO[C@@H]1CN(C)C(=O)c2ccc(NC(=O)CN(C)C)cc2OC[C@@H](C)N(C(=O)c2ccncc2)C[C@H]1C | inactive
CNCC1CCOCC1 | inactive
COc1ccc(NC(=O)Nc2ccc3c(c2)CC(=O)N([C@@H](C)CO)C[C@H](C)[C@H](CN(C)Cc2ccc(-c4ccccc4)cc2)O3)cc1 | inactive
C[C@@H]1CCCCO[C@H](CN(C)C(=O)NC2CCCCC2)[C@H](C)CN([C@H](C)CO)C(=O)c2cc(NC(=O)NC3CCCCC3)ccc2O1 | inactive
COc1ccc(C#Cc2cnc3c(c2)C(=O)N([C@@H](C)CO)C[C@@H](C)[C@H](CN(C)C(=O)CN(C)C)O3)cc1 | inactive
C[C@H](CO)N1C[C@H](C)[C@H](CN(C)Cc2ccc(C(F)(F)F)cc2)OCCCC[C@H](C)Oc2ccc(NS(=O)(=O)c3ccc(Cl)cc3)cc2C1=O | active
C[C@@H]1CCCCO[C@@H](CN(C)CC2CC2)[C@H](C)CN([C@@H](C)CO)C(=O)c2cc(NC(=O)Nc3cccc4ccccc34)ccc2O1 | inactive
Cc1ccc(S(=O)(=O)Nc2ccc3c(c2)C(=O)N([C@H](C)CO)C[C@H](C)[C@H](CN(C)S(C)(=O)=O)O3)cc1 | inactive
CC(C)N1CCOC[C@@]2(C1)CN(S(C)(=O)=O)CCO2 | inactive
Cc1ccc(S(=O)(=O)N(C)C[C@@H]2OCCCC[C@H](C)Oc3ccc(NS(=O)(=O)c4ccc(Cl)cc4)cc3C(=O)N([C@@H](C)CO)C[C@H]2C)cc1 | inactive
COc1ccc(NC(=O)N(C)C[C@H]2Oc3ccc(NC(=O)CCCCCC(=O)Nc4ccccc4N)cc3C(=O)N([C@@H](C)CO)C[C@@H]2C)cc1 | inactive
CN1CCN(C(=O)C[C@@H]2CC[C@@H]3[C@H](COc4ccc(NC(=O)c5cscn5)cc4C(=O)N3C)O2)CC1 | inactive
Cc1onc(NS(=O)(=O)c2ccccc2-c2ccc(-c3ncco3)cc2CN(C)C(=O)CC(C)(C)C)c1C | inactive
C[C@H](CO)N1C[C@H](C)[C@@H](CN(C)Cc2ccccc2)OCCCC[C@H](C)Oc2ccc(NC(=O)c3ccncc3)cc2C1=O | inactive
C[C@@H]1CN([C@@H](C)CO)C(=O)c2cc(NC(=O)CCC(F)(F)F)ccc2O[C@@H](C)CCCCO[C@H]1CN(C)C(=O)Nc1cccc2ccccc12 | active
Cc1noc(C)c1NC(=O)Nc1ccc2c(c1)C(=O)N([C@@H](C)CO)C[C@@H](C)[C@@H](CN(C)C(=O)C1CCCCC1)OCCCC[C@@H](C)O2 | inactive
Cc1noc(C)c1NC(=O)Nc1ccc2c(c1)C(=O)N([C@@H](C)CO)C[C@H](C)[C@H](CN(C)C(=O)Nc1ccccc1)OCCCC[C@H](C)O2 | inactive
COC1C=COC2(C)Oc3c(C)c(O)c4c(O)c(c(C=NN5CCN(C)CC5)c(O)c4c3C2=O)NC(=O)C(C)=CC=CC(C)C(O)C(C)C(O)C(C)C(OC(C)=O)C1C (stereo not given) | inactive

SMILES | cytotoxicity call
C[C@@H]1CN([C@H](C)CO)C(=O)Cc2cc(NS(=O)(=O)c3ccc(F)cc3)ccc2O[C@@H]1CN(C)Cc1ccc(-c2ccccc2)cc1 | active
Cc1noc(C)c1NC(=O)N(C)C[C@H]1Oc2ccc(NC(=O)NC(C)C)cc2C(=O)N([C@H](C)CO)C[C@@H]1C | inactive
COc1ccc(NC(=O)N(C)C[C@H]2Oc3ccc(NS(=O)(=O)c4c(C)noc4C)cc3C(=O)N([C@@H](C)CO)C[C@H]2C)cc1 | inactive
COc1ccc(S(=O)(=O)N(C)C[C@H]2Oc3ccc(NC(=O)Cc4ccccc4)cc3C(=O)N([C@@H](C)CO)C[C@@H]2C)cc1 | inactive
CC(=O)N[C@H](Cc1ccc2ccccc2c1)C(=O)N[C@H](Cc1ccc(Cl)cc1)C(=O)N[C@H](Cc1cccnc1)C(=O)N[C@@H](CO)C(=O)N(C)[C@@H](Cc1ccc(O)cc1)C(=O)N[C@H](CC(N)=O)C(=O)N[C@@H](CC(C)C)C(=O)N[C@@H](CCCCNC(C)C)C(=O)N1CCC[C@H]1C(=O)N[C@H](C)C(N)=O | inactive
C[C@H]1CN([C@@H](C)CO)C(=O)c2cccc(NC(=O)Nc3ccc(C(F)(F)F)cc3)c2O[C@@H]1CN(C)Cc1ccc2c(c1)OCO2 | active
C[C@H]1CN([C@@H](C)CO)C(=O)c2cc(NC(=O)CCCCCC(=O)Nc3ccccc3N)ccc2O[C@@H]1CN(C)S(C)(=O)=O | inactive
C[C@H]1CN([C@@H](C)CO)C(=O)c2cccc(NC(=O)C3CCOCC3)c2O[C@H]1CN(C)Cc1ccccc1 | inactive
COc1ccc2c3c([nH]c2c1)[C@H](CO)N(C[C@]13CN(C1)S(=O)(=O)C)C(=O)C1CCOCC1 | inactive
C[C@@H]1CCCCO[C@H](CN(C)Cc2ccc(C(F)(F)F)cc2)[C@H](C)CN([C@@H](C)CO)C(=O)c2cc(NC(=O)NC3CCCCC3)ccc2O1 | active
COc1cccc(S(=O)(=O)N(C)C[C@@H]2Oc3ncc(C#CC(C)C)cc3C(=O)N([C@@H](C)CO)C[C@@H]2C)c1 | inactive
C[C@H](CO)N1C[C@H](C)[C@H](CN(C)C(=O)Nc2cccc3ccccc23)Oc2ccc(NS(=O)(=O)c3ccc(F)cc3)cc2C1=O | inactive
COc1ccc2c3c([nH]c2c1)[C@H](CO)N(Cc1ccccc1)C[C@]13CCN(CC1)C(=O)Nc1cccc(c1)F | inactive
C[C@@H](O)C#Cc1ccc2c(c1)O[C@H](CN(C)C(=O)Cc1ccccn1)[C@@H](C)CN([C@@H](C)CO)S2(=O)=O | inactive
C[C@H](CO)N1C[C@H](C)[C@H](CN(C)C(=O)Nc2ccccc2)Oc2c(NC(=O)C3CCOCC3)cccc2C1=O | inactive
Cc1ccc2c(c1)c1nc3ccccc3nc1n2Cc1ccccc1 | inactive
Nc1ncn([C@@H]2O[C@H](CO)[C@@H](O)[C@H]2O)c(=O)n1 | active
C[C@H](CO)N1C[C@H](C)[C@H](CN(C)Cc2ccc(-c3ccccc3)cc2)Oc2ccc(NC(=O)C3CCCCC3)cc2CC1=O | inactive
C[C@@H]1CN([C@H](C)CO)C(=O)c2cccc(NS(=O)(=O)c3ccc(Cl)cc3)c2O[C@H]1CN(C)Cc1ccc(-c2ccccc2)cc1 | inactive
O=C1c2ccccc2C(=O)c2c1ccc(O)c2O | inactive
